Reference: PubChem BioAssay AID1159506 (National Center for Advancing Translational Sciences (NCATS), 2015)
Whole data set: some 59,000 sequences, median the read-out near -0.00055, cut for the lowest 2% near -2. Shown is part of a subset that was picked to be rich in the lowest values.

assay: Identification of proteins required for the processing of the EWS-FLI1 nascent transcript; conditions: TC32 Ewing sarcoma NR0B1-luc vs CMV-luc (EWS-FLI1 target promoter against control promoter), 48 h; screened at 20 nM (by protocol);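 further: robust z of luciferase light less the median z of siRNAs with the same seed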
How it was run: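 Readout: OneGlo luminescence, 48 h post-transfection, TC32-NR0B1-luc vs TC32-CMV-luc in parallel. siRNA 20 nM final, RNAiMax lipid, 600 cells/well; z-score-MAD transformed, then seed-adjusted.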

Sequence | seed-corrected z-score
UUUGGGAAAGUAGCUAUCA against LINC01124 | -2.24
UGACUCAAAACUACCAUCC against CCNA2 | -0.751
UCCAUGUUGUCGAUCAUCU against RGS9BP | -2.21
GAAGCUAUCCCAGCUCUCA against RPL21P131 | 0.152
AAACUUGUUUCUGCACAUG against OR2F1 | 1.3
ACAGGCUUUAUCAUACUGC against ZXDC | -0.245
UUAUUGGAGAGCACCUGGU against PADI3 | 0.0879
UUGACUGUCACUGAGGUAG against SDK2 | -0.0428
UAACUAUAGUGGUUAGGUC against IL7R | -0.304
AAGAGAAUCAAAAUAGUGG against GPR63 | -0.548
AAGCAUAAAAGGUUCCUGU against IRF4 | 0.397
UUCAAUGCAUACAUAGAGC against ZNF585A | 0.552
UUAGAUUUCUCCCUCGGUG against ZNF136 | -0.576
AAGAUAGUCAAGCAUGUGC against ELMO3 | 0.733
UACUAGAUGUGGUGCAUCC against RPS6KA3 | 0.496
UUACUAAAGACUGACAACC against ZNF208 | -0.0968
UCUUUUAACGACCUCCUGC against SLC35D3 | 0.495
UCUAAUUCCAUACUGAUUC against PRKCQ-AS1 | -0.219
UACAUUCUUGGUUUCAACC against LOC729860 | 1.84
UCCUUGGUCACUGUCGCUC against KLF7 | -0.201
UCUGGUUUUAGUAUUCUUA against NBEAL1 | -0.389
AAAAGUGGAACUUCUUCUC against TTLL8 | -2.21

Sequence | seed-corrected z-score
AAUCUUGUUAUGCUCAUGG against ZBTB47 | -0.317
AAAUGUACUCGAUCCCAUG against CPA5 | -2.65
UUGGAGGACAGGUCCAAGU against TSKU | 0.336
AAUACAAUGAGGAUGUUGC against MCHR2 | -0.242
AACCUUUAACUUGUGCUCC against ELAC2 | 0.641
UUGAGUGAGAAGAUCAGUG against PAH | -0.365
UUGCGAACAAUAGGGUUAG against PZP | -0.222
UUUGAAAUUUGUCAGGUCU against PQLC2L | -0.634
AAGGAAAUUAGGAUAAUAG against FAM217B | 0.732
UUAUAAAUCCCUUUCACCG against CASP9 | -0.324
AGCUUUAUUCAGUCAGUGC against GPBAR1 | -0.579
AAAGGUCCCAGAGUACAUG against SLC25A20 | 0.174
UUGUGGAACAUCAUGUCUU against ADCY6 | 1.34
AUCGUGCAAGGUGUUCUCC against BFSP2 | 0.341
UCCUUUAGCACCUUCACCG against RAD23A | -2.73
AACCGAGUCAGAAUGGUGC against SDC1 | 0.384
AACAUCUCCAAUGAUAGGG against NR0B2 | -2.16
UGGGUAUGUAGUAAUCUCG against ADGB | -3.05
AUAUGUUCGACUAUCAUGG against KATNBL1 | -3.24
UCUUCGUUGAGUGCAUCCC against SOCS2-AS1 | -0.904
AUAGGGAUCUGAAAGUCCG against SYT4 | 0.582
UGCGUUUUUAAGCAUGUGC against RPL17 | -2.46

Sequence | seed-corrected z-score
UUCUUAUAACCAUUGACUG against SLCO1B3 | 0.328
UUCCAUGUAAAACAAUUUC against PDE4D | 0.777
UACUCGUACACUUCCAUGC against THBS3 | 1.22
ACGGUUUUUACAUCGAUUC against PTPRO | 0.657
UUUUGCACCUGGGUCCUAC against LRWD1 | 0.154
UAAGAACCCACAGUAUUGA against FBLN2 | 0.31
AAACUUCCUAUUAUCGACC against SPRED2 | -0.704
UCACCGUUCCAUUCAAGUC against IKBKB | 0.0239
UUCUGACCAAGCAAACUCG against SF3B1 | -2.7
ACUAGAAUCAAUAAGGAUG against TMEM243 | -0.708
UCAUUGAAGUGCUUAGUGG against RASGRF1 | -0.277
UUUCUUAUCACCAUCAAAC against PGD | 0.244
UCCGGAGUAAGCUUCAACC against DHX9 | -0.429
UAUGCUCUCUGAUCGAAUG against ATG16L1 | 0.136
UGAAGAGUAAGCUCAAACC against ASIC5 | -3.53
UCUUGAACCGGAUCGAUGC against TTLL9 | -0.369
UUGUCUUCCUCCAUUGUCG against TSGA10IP | -0.628
UAAGAUGAGAGAGUGUCCA against TAS2R1 | 0.755
UAUCUUCACUGGGUUCAUG against IRF6 | 2.07
AAACUUUGGAUGUUUUUGG against PPBP | 0.549
UAAUUUCAGAGUAUGUCCG against PCDHAC2 | -0.214
UACAUAGCAAACAUGACCG against ATL2 | -0.859

Sequence | seed-corrected z-score
UGUAGACAAAGUACUGGGC against CNTN2 | -0.261
UUAUGUGAACCAUCGCAGG against CISD2 | 0.515
AUGGUAACGAGCUGAAUCC against TWF1 | 0.694
UUAGCUUCAACGGUGUUAC against E2F8 | -1.58
UAAUAUGAUGUCUUCAACC against GABRQ | 0.559
UGAAUAUCAACAGUCCCUC against ZNF731P | 0.959
AAGUGGAACCGAUACUUCC against SPDYE14P | -0.205
UACUGGUCCACGGAGAUUU against CSPG4 | 0.0797
UAUUGAUGCUGCAUGACCC against ITGAM | 0.677
UACCUAUUUAGCAUAUUGG against GRIN2B | 1.13
UGUGGGUUAAAAGUCAGCA against CDK4 | -1.59
UCAAGUUACAGGUUCGGGC against DRG1 | 1.09
UUUUCGGUAACUCUGCGUG against SPEN | -0.638
UCGCUGUCGAGCAGUAAGC against INO80B | -2.1
ACACUGACAAAUGUUAGGC against VWDE | -2.22
UAAAUAGCAGCAUCUACUC against PPM1E | 0.41
UCCGCAGUUCCUUAAGUGG against LOC401589 | 0.0579
UGAGUUUCCACUUCCAGCC against UBQLN4 | -2.2
UGAGUCAUAAGAAGGGUCU against FLI1 | -6.98
